Each structure is given as a SMILES string.

In the assay the target is AMP-activated protein kinase, AMPK (Homo sapiens) (UniProt P54646+O43741+P54619+Q9UGJ0+Q9Y478+Q13131+Q9UGI9). In words: AMP-dependent Kinase enzyme assay. An in vitro enzyme assay that detects ADP turnover that is directly proportional to AMPK activity. This uses naive AMPK that is activated during the assay with MK-8722. In kind it is functional. Details: scale not given: direction of the effect not stated beside the values. To be noted: 30 µM.
In the case of `O=C(c1cc(C2CC2)on1)N1C[C@H]2CC[C@](O)(c3ccc(F)cc3)[C@H]2C1`, the Percent Effect was 12.8%.

Take `Cc1cc(C)c2c(NCc3nncn3C3CCCCC3)ncnc2n1`: the Percent Effect was -0.11%. In the case of `Cc1nc2c(c(NCCNC(=O)C(C)C)n1)Cc1ccccc1OC2` it was 3.56%; in that of `CCN1CC2(CCN(CC3CCCO3)CC2)OC1=O` (stereo not given), -9.49%; in that of `c1ccc(OCCCn2ccnc2-c2cn(C3CCNCC3)nn2)cc1`, -1.92%.

On to `Cc1nn(C)c2ncnc(NCc3nncn3C3CCCCC3)c12`, for which the Percent Effect came to 10.1%. Next, `COc1ccc(CN2CC(n3cccn3)C2)cc1F`: -6.94%; `COc1ccc(C(=O)N2C[C@@H](O)[C@H](NCc3cnc(C)cn3)C2)cc1`: -12.3%; `CCC(C)NC(=O)Nc1cccc(OC)c1` (stereo not given): -9.8%. With `COc1ccc(C)c(NC(=O)NCc2ncnn2C)c1`, the Percent Effect is -3.74%. As to `COc1cccc(F)c1CN1CCC(c2nc(C)cc(C)n2)C1` (stereo not given), the Percent Effect turned out to be 1.72%. In the case of `COc1c(C)cnc(CN2CCn3c(C)nnc3C2)c1C` it was 8.91%. Next, `COc1cc(CCC(=O)N2CCC(c3cc4ncc(C)nc4[nH]3)C2)on1` (stereo not given): -0.349%. Regarding `CCN(C(=O)Cn1cc(Cl)cn1)c1ccccc1`, the Percent Effect was -10.4%.

Regarding `Cc1ccccc1S(=O)(=O)Cc1nsc(N(C)C)n1`, the Percent Effect is -0.34%. In the case of `O=C(Nc1ccccc1F)NC1(CO)CCOCC1` it was -1.57%; in that of `CN(CCc1ccccn1)CCc1nccs1`, 0.423%. For `COCCN1CC2(CCCN(Cc3cc(=O)c(OC)co3)C2)CCC1=O` (stereo not given), the Percent Effect was -2.15%. As to `CSC1(CNC(=O)N(C)Cc2ccc(C)s2)CCOCC1`, the Percent Effect was -2.72%.

Consider `CNC(=O)C1Cc2ccccc2CN1C(=O)CC(C)C` (stereo not given), for which the Percent Effect is -7.28%. In the case of `CC(C)OCCN1CCC(Nc2ncccn2)CC1` it was -1.19%. Next, `Cc1nc(CN2CCc3ccc(S(N)(=O)=O)cc32)oc1C`: -7.39%; `CC(NC(=O)NC1CCN(Cc2ccncc2)CC1)c1ccc(F)cc1` (stereo not given): 7.79%; `CC(C(N)=O)N1CCN(c2ncc(Br)cn2)CC1` (stereo not given): -3.12%. In the case of `CC(C)(C)c1ccc(C(=O)NCCCNC(=O)c2cnccn2)cc1` it was 8.31%. As for `O=S(=O)(c1ccccc1N1CC(n2cccn2)C1)C(F)(F)F`, the Percent Effect was found to be 16%.

Turning to `Cc1cccc(C)c1Nc1noc2c1CN(C(=O)c1ccn(C)n1)CC2`, the Percent Effect was determined as 15.9%. In the case of `c1cc(CN2CCC[C@@H](Cn3nnc(-c4cnccn4)n3)C2)ccn1` it was 6.31%; in that of `CC(NC(=O)C(C)(C)C)c1cc(O)nc(-c2cccnc2)n1` (stereo not given), 6.37%. On to `NC(=O)C(NC1CCN(CC2CCCCC2)CC1)c1ccc(F)cc1` (stereo not given), for which the Percent Effect was -4.02%. In the case of `O=C(NCC1CCOC1)c1cc(-c2ccccc2Cl)[nH]n1` (stereo not given) it was 2.35%.

`COCCC(=O)NCCc1nc2cc(-c3ccc(OC)cc3)ncn2n1`: the Percent Effect stood at 20%.

For `Cc1ccc(C(CNC(=O)c2cc(=O)c3ccccc3[nH]2)N(C)C)cc1` (stereo not given), the Percent Effect turned out to be 6.26%. Next, `Cc1nc2c(c(N[C@@H](CO)C(N)=O)n1)Cc1ccccc1OC2`: -0.406%. In the case of `Cc1ccnc2c1NC(=O)CN2C(=O)CCc1cccs1`, the Percent Effect is -0.535%. In the case of `Cc1ncsc1C(=O)OCCN1CCCCCC1=O` it was 5.73%. Regarding `CC(=O)N1CCCC1(C(=O)N1CCCC1)c1cnccn1` (stereo not given), the Percent Effect is -0.265%. On to `COCCCC1(CO)CCCN(C(=O)c2cnc(C3CC3)nc2)C1` (stereo not given), for which the Percent Effect amounted to 2.98%. In the case of `Cc1cc(N2Cc3cnn(CCO)c3C2)nc(-c2ccccc2O)n1` it was 28.4%. As to `CC(NC(=O)c1ccc2c(c1)COC2)c1cccc(N2CCOC2=O)c1` (stereo not given), the Percent Effect came out at 5.03%.

These data come from ChEMBL document CHEMBL3988442, “University of Dundee, Small-Polar-MMV Screening Library” (2021).
